Structures are written as SMILES. Compounds without any hit were thinned out: in the full panel of roughly 83,000, 20% have a hit.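 Method: cells in 96-well plates; compound added at one concentration; 48 h incubation; percent growth measured; values under 10 scored active.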 Calls of active or inactive are those of the source.

The test system of the experiment is MDA-MB-468 breast. As to the kind of experiment: NCI-60 one-dose screen, 48 h (100 = growth as untreated, 0 = no growth, -100 = all killed). The settings on record: 10 µM unless noted.
Turning to `CN(C)CCCN1c2ccccc2Sc2ccc(C(F)(F)F)cc21`, the growth is -76.9% (active).

Regarding `NC(=S)N/N=C1\CCCC(C(F)(F)F)C1` (stereo unspecified), the growth was 31.3% (inactive).

For `Oc1c(C(Nc2ccccc2Br)c2ccccc2)ccc2cccnc12` (stereo unspecified), the growth is -4% (active).

As for `CC(=O)N1N=C(c2ccc(C)cc2)CC1c1cn(-c2ccccc2)nc1-c1cccc(Nc2ccnc3cc(Cl)ccc23)c1` (stereo unspecified), the growth was 9.76% (active).

Take `Clc1ccc2oc3c(NCCCN4CCOCC4)c4ccccc4nc3c2c1`: the growth is 5.24% (active).

Turning to `O=C(Cc1ccc(NC(=O)c2cccc(Cl)c2)cc1)NCc1ccccc1`, the growth is 39% (inactive).

Take `N#Cc1ccc(N2Cc3ccccc3OC3=C2C(=O)c2c(O)ccc(O)c2C3=O)cc1`: the growth was -18.8% (active).

Consider `C=C(C)[C@@H]1CC[C@]2(C=O)CC[C@]3(C)[C@H](CC[C@@H]4[C@@]5(C)CCCNC(C)(C)[C@@H]5CC[C@]43C)[C@@H]12`, for which the growth is 64.6% (inactive).

On to `CSc1nc2ccccc2cc1/C=[N+](\[O-])c1ccccc1`, for which the growth is 88% (inactive).

Consider `CCc1cccc(C)c1NC(=O)c1sc2nc3c(cc2c1N)CCCCC3`, for which the growth was 10.8% (inactive).

For the molecule `COc1ccc(-c2nc(-c3nc4cc(C)c(C)cc4[nH]3)cc3c2[nH]c2ccccc23)cc1`, the growth is -27.7% (active).

Turning to `C[n+]1c2ccccc2nc2ccccc21`, the growth is 9.7% (active).

In the case of `O=C1c2ccccc2C(=O)c2c(Nc3ccc(CCO)cc3)ccc(O)c21`, the growth was 38% (inactive).

Take `COc1ncnc2c1ncn2C/C(Br)=C(\Br)CCl`: the growth is 16.9% (inactive).

As to `COc1ccc(-c2cc(-c3ccccc3)nc(NCCNc3ccnc4cc(Cl)ccc34)n2)cc1`, the growth is -73.7% (active).

In the case of `COc1ccc(/C=C/C(=O)N2CCC(O)CC2)cc1OC1CCCC1`, the growth is 114% (inactive).

As for `COc1ccc(C2C(C#N)=C(N)Oc3c2ccc2ccccc32)cc1` (stereo unspecified), the growth was 14.5% (inactive).

As to `COc1ccc2c(=O)c(OC)c(-c3cc(OC)c(OC)c(OC)c3)oc2c1`, the growth was 86.5% (inactive).

For `[O-][n+]1c2ccccc2[n+]([O-])c2c3ccccc3[nH]c21`, the growth was -36.6% (active).

As for `Cc1ccc(Nc2nc(N)nc(CSCC(=O)NN)n2)cc1`, the growth is 95.7% (inactive).

Consider `COc1cc2c3c(n(C4CCN(C)CC4)c(=O)c2cc1OC)-c1cc2c(cc1C3=O)OCO2`, for which the growth is 31.6% (inactive).

As to `O=C(CSc1nccc(Nc2ccc(S(=O)(=O)Nc3ccccn3)cc2)n1)c1ccc(Cl)cc1`, the growth is 81.2% (inactive).

In the case of `CN1CCN(CCOc2ccc(-c3cnc4c(-c5cccc(F)c5F)cnn4c3)cc2)CC1`, the growth was 94.8% (inactive).

`COc1cc(-c2nn(-c3ccccc3)cc2-c2ccnc(NCCNS(=O)(=O)c3ccc(Cl)cc3)n2)ccc1Cl`: the growth was 31.2% (inactive).

Take `C#Cc1cc(OC)c(C(=O)Nc2ccc(F)cc2C(=O)Nc2cccc(S(=O)(=O)C(F)(F)F)c2)cn1`: the growth is -31.3% (active).

In the case of `NC(N)=N/N=C(/c1ccccc1)c1ccc(N)cc1`, the growth was 119% (inactive).

Source of the values: PubChem BioAssay (NCI).
